KB-V1 cytotox = KB-V1 MDR subline cytotoxicity; KB-V1 MDR cells viability, CellTiter-Glo, 72 h; Potency, µM (series often up to 46.1 µM), hits mostly cytotoxic; 3.4% of 400,000 active; further: on the % scale 0 is the no-effect control and ±100 the full control effect; nearly all actives have a fitted effect of over 60% in size
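In this primary screen, KB-V1 cells overexpressing P-gp are incubated with library compounds (lowest to highest concentration) for 72 h at 37 degrees C before a luminescent ATP viability read.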
KB-3-1 tox = KB-3-1 parental cell cytotoxicity | 1.4% of 400,000 active | Potency, µM (series often up to 46.1 µM), actives largely listed as cytotoxic | KB-3-1 viability, CellTiter-Glo ATP luminescence, 72 h; further: on the % scale 0 is the no-effect control and ±100 the full control effect; nearly all actives have a fitted effect of over 60% in size
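Cytotoxicity measured as CellTiter-Glo luminescence after 72 h at 37 C. Compound titrations were pinned onto drug-naive KB-3-1 parental adenocarcinoma cells grown in DMEM with 10% FBS, and normalized data fitted to concentration-response curves.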
MCF10A rereplic = induces DNA re-replication in MCF 10a normal breast cells; MCF 10A DNA re-replication, Hoechst nuclear intensity, 48 h; Potency, µM (highest dose often 46.1 µM), inactives show at the highest dose activity, positive = re-replication, actives largely listed as activators; 2.9% of 350,000 active; further: % of control where 0% means no effect; nearly all actives have a fitted effect of over 50% in size
ELG1 DNA repair = blocks ELG1-dependent DNA repair in HEK293T cells | 2.3% of 330,000 active | HEK293T ELG1-luciferase reporter, luminescence, 16 h; DNA damage induced by 5-fluorouridine | Potency, µM (highest dose often 46.1 µM), without a hit: at the highest dose activity change, negative = inhibition, usual class: inhibitors; further: on the % scale 0 is the no-effect control and ±100 the full control effect; nearly all actives have a fitted effect of over 55% in size
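DMSO vehicle served as the neutral condition. Each well held 2,000 cells given 5-fluorouridine plus compound; after 16 hr at 37 °C/5% CO2, ONE-Glo was added and luciferase measured 30 min later.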
SW480 rerep = DNA re-replication induction in SW480 cells. SW480 DNA re-replication, Hoechst DNA content imaging, 48 h. Potency, µM (titrated, usually from 46.1 µM), without a hit: top-dose re-replication activation, actives largely listed as activators. 1.8% of 340,000 active; further: % of control where 0% means no effect; nearly all actives have a fitted effect of over 55% in size
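Readout is total intensity of Hoechst-stained nuclei, excited at 405 nm and collected at 500-530 nm. Compound treatment lasted 48 hr at 37 C in 5% CO2 before staining.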
Numbers without * were called inactive; i = inactive; ? = inconclusive; . = not tested or not shown; ! = a repeat was not active; [ ] = another dose, or the depositor's remark. Sampled rows, rich in hits. Any-hit rate of the full collection: about 8.1%. The call rests on the fitted dose curve; in most records, active means well fitted curve in the direction sought with a large enough effect; inconclusive means small, poorly fitted or top-dose-only effect, or another doubt; inactive means no such curve, though single readings can be large; an effect the other way counts as inactive or inconclusive. Potency means the concentration at half of the fitted maximal effect.

SMILES	KB-V1 cytotox	KB-3-1 tox	MCF10A rereplic	ELG1 DNA repair	SW480 rerep
CC(C)C[C@H](CO)N(Cc1ccccc1)S(=O)(=O)N(Cc1ccccc1)[C@@H](CO)CC(C)C	20.6µM*!	?	?	?	18.4%
C=CCNc1nc(Cl)nc(Nc2ccccc2)n1	i	i	-1.3%	?	-4.0%
CC[C@]1(O)CC2CN(CCc3c([nH]c4ccccc34)[C@@](C(=O)OC)(c3cc4c(cc3OC)N(C)[C@H]3[C@@](O)(C(=O)OC)[C@H](OC(C)=O)[C@]5(CC)C=CCN6CC[C@]43[C@@H]65)C2)C1 (some centres not stated)	?	0.0231µM*	?	.	0.75µM*
CCOC(=O)c1noc2ncn(CC(=O)Nc3ccccc3OC)c(=O)c12	i	i	.	.	.
S=C(NCc1ccco1)N1CCN(c2cccc(Cl)c2)CC1	i	i	-1.0%	-10.8%	-8.7%
CC1=CN2C(=N)/C(=C/c3cn(CCCOc4ccccc4C)c4ccccc34)C(=O)N=C2S1	i	i	21.6%	?	14.6µM*
CCSC(C)CC1CC(=O)CC(=O)C1 (configuration not stated)	i	i	-2.6%	16.6%	-8.7%
CC(=O)OC1COC(OC(C)=O)CO1 (configuration not stated)	i	i	-36.9%	.	-4.1%
CC(=O)c1ccc(S(=O)(=O)Nc2cccc(-c3ccc(N4CCCCCC4)nn3)c2)cc1	i	?	.	.	.
Oc1cc(NCCN2CCOCC2)cc2cccnc12	i	14.6µM*	?	?	?
Cc1occc1C(=O)Nc1cccc(C(F)(F)F)c1	i	i	1.5%	10.7%	-1.6%
Cc1cc(C)cc(NS(=O)(=O)c2ccc3[nH]cc(C(=O)NCCc4ccccc4)c(=O)c3c2)c1	?	i	.	.	.
Cc1ccc(SCc2ccc(C(=O)Nc3ccccc3C(=O)NC(C)C)cc2)cc1	i	i	2.8%	9.4%	-1.7%
Cc1ccc(NC(=O)CN2C(=O)C3(SCC(=O)N3c3cccc(Cl)c3)c3ccccc32)cc1C (configuration not stated)	10.3µM*	i	.	.	.
CN(/N=C/c1ccc(Br)o1)C1=NS(=O)(=O)c2ccccc21	i	i	23.1µM*	-8.3%	?
Nc1nc2cc3c(cc2cc1C(=O)NCc1ccc(F)cc1)OCO3	i	7.31µM*	.	.	.
O=C(CCc1nc2ccccc2c(=O)[nH]1)Nc1ccccc1N1CCCCC1	i	i	.	.	.
COc1ccc2cc(C3CC(c4ccco4)=NN3S(=O)(=O)c3ccccc3)c(Cl)nc2c1 (configuration not stated)	14.6µM*	i	20.2%	-23.1%	-12.8%
Cc1cccc(Nc2nc(N)nc(-c3oc4ccccc4c3C)n2)c1	20.6µM*	?	16.4µM*	-3.0%	18.4µM*
COc1ccc(C(=O)Oc2c(Sc3ccccc3)c(C)nn2-c2ccccc2)c(OC)c1	?	i	.	.	.
Nc1nc(N2CCN(C(=O)c3ccco3)CC2)nc2ccc(Br)cc12	20.6µM*	?	?	?	-81.6%
CSc1nc(N(C)NC(=O)c2ccc(Cl)cc2)c2ccccc2n1	2.91µM*	0.581µM*	?	-20.3%	0.581µM*
COc1cccc(C(=O)NCC(c2ccc(N(C)C)cc2)N2CCc3ccccc32)c1OC (configuration not stated)	i	i	.	.	.
CCOCCCNC(=O)CN1C(=O)c2cccnc2Sc2ccccc21	i	i	.	.	.
CCN(CC)S(=O)(=O)c1ccc(N2CCOCC2)c(NC(=O)c2cc(Cl)c3c(c2)OCO3)c1	i	i	16.2%	8.2µM*	-3.5%
SMILES	KB-V1 cytotox	KB-3-1 tox	MCF10A rereplic	ELG1 DNA repair	SW480 rerep
Cc1cc(C(C)(C)C)cc(C)c1S(=O)(=O)N1CC(=O)Nc2ccccc21	i	i	18.4µM*	7.0%	?
CC1(C(=O)NS(=O)(=O)c2ccc3c(c2)CCO3)CCN1C(=O)C1(c2ccc(Cl)cc2)CCC1 (configuration not stated)	i	i	.	.	.
CCCCCNC1=CC(=O)CC(c2ccccc2)C1 (configuration not stated)	14.6µM*	?	?	-29.4%	?
CC1CCCCN1c1cc2c(cc1F)c(=O)c(S(=O)(=O)c1ccccc1)cn2Cc1ccccc1 (configuration not stated)	i	i	.	.	.
CC1(C)Cc2c(C#N)c(N3CCN(C(=O)c4ccccc4Cl)CC3)nc(-c3ccco3)c2CS1	i	i	5.8µM*	?	9.2µM*
CC(C)N1CCC1(C)C(=O)Nc1ccc(-n2cccc2)cc1 (configuration not stated)	i	i	.	.	.
Clc1ccc(Cn2c(-c3cccnc3Cl)nc3ccccc32)c(Cl)c1	23.1µM*	?	16.4µM*	0.0%	3.6%
Cc1nn(-c2ccccc2)c(N2CCCC2)c1/C=N/NC(=S)Nc1ccc(F)cc1	i	?	3.5%	.	5.8µM*
Cc1ccc2nc(SCc3nc4c(cnn4-c4ccccc4)c(=O)[nH]3)[nH]c2c1	2.31µM*	2.59µM*	?	-6.1%	-2.3%
CCOC(=O)N1CCC(NS(=O)(=O)c2ccc(C)c(Cl)c2)CC1	?	i	-2.2%	16.4µM*	-27.0%
Cc1onc(-c2ccccc2Cl)c1C(=O)Nc1ccc(Br)cc1	i	i	9.7%	-2.2%	7.3%
CCc1cccc(NC(=O)Cn2c(=O)c3cccn3c3ccccc32)c1	i	i	18.4µM*	24.4%	3.0%
COc1ccc(-c2nn(CC(=O)NCCc3ccccc3)c(=S)n2C)cc1	16.4µM*	?	14.9%	-21.0%	-3.7%
CC(C)C[C@@H](NC(=O)C1CCC(CNC(=O)[C@@H]2CCCN2C(=O)OC(C)(C)C)CC1)C(=O)O (some centres not stated)	i	i	-0.3%	4.9%	-2.0%
O=C(NCc1cccs1)C1CCC(=O)N(Cc2cccc(C(F)(F)F)c2)C1 (configuration not stated)	?	i	11.3%	25.8%	?
CC(NC(=O)c1nn(C)c(=O)c2ccccc12)c1ccccc1 (configuration not stated)	20.6µM*	i	-1.1%	-0.4%	-6.6%
O=C(CCl)Nc1cccc(S(=O)(=O)NC2=NCCCCC2)c1	?	?	?	?	25.4%
CCOc1ccccc1OCC(=O)Nc1ccc2[nH]c(=O)[nH]c2c1	16.4µM*	8.2µM*	1.4%	3.3%	3.2%
O=C(c1cc(S(=O)(=O)N2CCOCC2)ccc1Cl)N1CCC(Cc2ccccc2)CC1	?	i	11.6%	?	-4.2%
C#CCOCCOCCOCCNc1nc(N2CCN(C(=O)[C@H](CCCCN)n3cc(CCCC)nn3)CC2)nc(N2CCN(C(=O)[C@H](Cc3ccc(O)cc3)n3cc(CCO)nn3)CC2)n1	i	i	-0.6%	4.6%	-41.0%
COc1ccccc1-c1cc(C(=O)NCCc2ccccc2)no1	11.6µM*!	?	14.6µM*	?	?
O=c1oc2cc(O)ccc2cc1-c1nc2ccccc2o1	i	i	.	.	.
CC(C)(C)OC(=O)N1CCC(C(=O)N[C@@H](Cc2ccccc2)C(=O)O)(c2ccccc2)CC1	i	i	?	-8.1%	0.461µM*!
N#CC1=C(Nc2ccccc2)SC=C(c2ccc(Cl)c(Cl)c2)N=C1N1CCOCC1	i	i	16.4µM*	-24.4%	-0.4%

High-throughput results deposited in PubChem by National Center for Advancing Translational Sciences (NCATS).
